Reference: PubChem BioAssay (NCI)
Compounds without any hit were thinned out: in the full panel of roughly 83,000, 20% have a hit.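 Activity criterion: percent growth below 10, measured after cells in 96-well plates were exposed to a single compound concentration for 48 hours.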 Values without a mark were called inactive. Calls of active or inactive are those of the source.

Tests used:
Experiment in all cases: NCI-60 one-dose screen, 48 h (100 = growth as untreated, 0 = no growth, -100 = all killed)
Conditions in all cases: 10 µM unless noted
NCI-H23 lung = tested on: NCI-H23 lung
NCI-H226 lung = tested on: NCI-H226 lung
NCI-H322M lung = tested on: NCI-H322M lung
HOP-62 NSCLC = tested on: HOP-62 NSCLC
NCI-H460 lung = tested on: NCI-H460 lung
HOP-92 NSCLC = tested on: HOP-92 NSCLC
NCI-H522 lung = tested on: NCI-H522 lung
A549/ATCC NSCLC = tested on: A549/ATCC NSCLC
786-0 renal = tested on: 786-0 renal
COLO 205 colon = tested on: COLO 205 colon

Row | SMILES | growth (NCI-H23 lung) | growth (NCI-H226 lung) | growth (NCI-H322M lung) | growth (HOP-62 NSCLC) | growth (NCI-H460 lung) | growth (HOP-92 NSCLC) | growth (NCI-H522 lung) | growth (A549/ATCC NSCLC) | growth (786-0 renal) | growth (COLO 205 colon)
1 | C=CCc1c(O)c(C(=O)/C=C/c2ccccc2)c(OC)c2ccoc12 | 53.4% | 21.9% | 61.9% | 88% | 16.8% | 47.3% | 37.9% | 44.7% | 71.3% | 59.5%
2 | CC(C)(Sc1cc(C(C)(C)C)c(OC(=O)CCCC(=O)O)c(C(C)(C)C)c1)Sc1cc(C(C)(C)C)c(OC(=O)CCCC(=O)O)c(C(C)(C)C)c1 | 29.5% | 64.8% | 49.5% | 38% | 9.34% (active) | 73% | 37.8% | 21.4% | 49.7% | 58.4%
3 | O=C(CSc1oc(-c2ccccc2)nc1S(=O)(=O)c1ccccc1)Nc1ccc(F)cc1 | 78.6% | 87% | 76.9% | 86.1% | 93.5% | 2.48% (active) | 72.2% | 76.9% | 59.1% | 101%
4 | CC(=O)c1c(C)nc2ccccc2c1/C=C/c1ccc(F)cc1 | 81.7% | 77.2% | 96.8% | 92% | 91.5% | 75.6% | 69.2% | 83.8% | 89.4% | 104%
5 | C=CCN=c1sc2c(n1NC(=O)c1cc3ccc1CCc1ccc(cc1)CC3)C(=O)c1ccccc1C2=O | -34.1% (active) | 48.5% | 67.8% | 19.5% | 12.7% | 21.5% | -20.2% (active) | 23.3% | -21.8% (active) | 19.2%
6 | COc1cccc(/C=C2\COc3ccc(O)c(O)c3C2=O)c1 | 47% | 79.1% | 36.4% | 4.02% (active) | 28.7% | -12% (active) | -67% (active) | 47.6% | -38.1% (active) | 43.3%
7 | NS(=O)(=O)c1ccccc1NC(=O)Nc1nc2ccccc2s1 | 90.8% | 91.5% | 98% | 96.1% | 103% | 99.1% | 91.9% | 101% | 98% | 109%
8 | Cn1cc(-c2csc(-c3c[nH]c4ccc(Br)cc34)n2)c2ccnc(Cl)c21 | 62.1% | 59.4% | 67.1% | 101% | 9.96% (active) | 64.2% | 56.3% | 42.4% | 47% | 42.5%
9 | N#CSc1c[nH]c2cccc(/C=C/C(=O)/C=C(/C=C/c3cccc4[nH]cc(SC#N)c34)OB(F)F)c12 | -45.4% (active) | -75.9% (active) | 53.7% | -26.1% (active) | 4.16% (active) | -62.1% (active) | -65.2% (active) | -8.65% (active) | -51.6% (active) | -60% (active)
10 | CCCCCN1C(=O)/C(=c2\sc3n(c2=O)C2C(NN=3)N(CC)C(=O)N2CC)c2ccccc21 (stereo not given) | 12.1% | 9.26% (active) | 21.2% | 9.45% (active) | -74.6% (active) | 3.79% (active) | -28% (active) | -85% (active) | -61.6% (active) | 0.959% (active)
11 | CSc1oc(C)nc1[P+](c1ccccc1)(c1ccccc1)c1ccccc1 | 30% | 67.6% | 99% | 87.6% | 37.3% | 59.9% | 56.5% | 61.8% | 89.3% | 7.5% (active)
12 | CN1CCN(C(=O)c2ccc(NC(=O)c3cc4c(nn3)NCCN4Cc3cc(Cl)ccc3Cl)cc2)CC1 | 74.3% | 36.8% | 95.8% | 82.3% | 53.4% | 67.2% | 36.1% | 55.2% | 75.2% | 71.1%
13 | CC1(C)COB(OCC(C)(C)COB2OCC(C)(C)CO2)OC1 | 101% | 100% | 92.2% | 108% | 107% | 87.9% | 106% | 100% | 104% | 109%
14 | Cc1cc(S(=O)(=O)/N=C(\N)n2nc(C)c(C)c2C)c(SCc2ccccc2)cc1Cl | 54.6% | 78.6% | 86.2% | 91.7% | 81.2% | 50.3% | 17.2% | 52.9% | 77.2% | 114%
15 | O=C1NC(=O)C(Cc2ccc(OCc3ccc(-c4ccc(Cl)cc4Cl)cc3)cc2)S1 (stereo not given) | 46.9% | 74.5% | 90.8% | 66.4% | 58.5% | 53.7% | 26.8% | 39.4% | 63.8% | 90.4%
16 | CCc1ccc(CCCC(=O)O)cc1 | 96.5% | 95.1% | 101% | 87% | 108% | 91.1% | 89.9% | 97.7% | 95.4% | 112%
17 | O=C(O)CCCN1C(=O)/C(=C/c2cn(-c3ccccc3)nc2-c2ccc([N+](=O)[O-])cc2)SC1=S | 74.6% | 64.8% | 44.1% | 49.6% | 25.7% | 111% | 83.7% | 40.5% | 64.5% | 103%
18 | COc1cc2c(c(OC)c1OC)CCC(c1cccc(NC(=O)c3ccc(Br)cc3)c1)O2 (stereo not given) | 80.1% | 72.4% | 75.1% | 87.2% | 93.5% | 58.5% | 74.6% | 67.4% | 97.1% | 85.8%
19 | COC(=O)CC[C@H](C)[C@H]1CC[C@H]2[C@@H]3CC[C@@H]4CC5(CC[C@]4(C)[C@H]3CC(=O)[C@]12C)Nc1ccccc1NC5=NC(C)(C)C (stereo not given in full) | 72.8% | 65.4% | 95.6% | 84.3% | 85.5% | -2.12% (active) | 75.8% | 82.3% | 81.1% | 66.4%
20 | COc1cc2c(c(OC)c1OC)CCC(c1cccc(C(=O)Nc3ccc(C#N)cc3)c1)O2 (stereo not given) | 40.6% | 33% | 77.4% | 72.1% | 56.5% | 52.3% | 38.4% | 50.9% | 80.6% | 84.8%
21 | CCn1c(SCC(=O)N/N=C(\C)c2ccc(Cl)cc2)nc2c1c(=O)n(C)c(=O)n2C | 102% | 99.7% | 96.9% | 91.8% | 101% | 103% | 97.7% | 104% | 101% | 107%
22 | [O-]/[N+](=C\c1ccc(-n2cc(Cc3ccccc3Cc3cn(-c4ccc(/C=[N+](/[O-])c5ccccc5)cc4)nn3)nn2)cc1)c1ccccc1 | 94.7% | 101% | 93.3% | 100% | 108% | 112% | 97% | 105% | 97.5% | 107%
23 | C=C(C)[C@@H]1CC[C@]2(CO)CC[C@]3(C)[C@H](CC[C@@H]4[C@@]5(C)CC[C@H](NCO)C(C)(C)[C@@H]5CC[C@]43C)[C@@H]12 | -20.9% (active) | 72.5% | -83.7% (active) | -61.9% (active) | -86.1% (active) | 42.2% | -42.7% (active) | -45.7% (active) | -94% (active) | -57.1% (active)
24 | C=C(CBr)[C@@H]1CC[C@]2(C(=O)O)CC[C@]3(C)[C@H](CC[C@@H]4[C@@]5(C)CCC(=O)C(C)(C)[C@@H]5CC[C@]43C)[C@@H]12 | 85.8% | 73.2% | 92.2% | 112% | 81.3% | 72.3% | 46.5% | 57.7% | 106% | 99.9%
25 | O=S(=O)(c1ccccc1)n1cc2c(c1)-c1nc(Nc3ncccn3)sc1CC2 | 61.9% | 25.9% | 63.6% | 22.1% | 68.4% | 22% | 55.3% | 35.2% | 18.3% | 61.9%
